Holding throughout (test): DAPPL (digital affinity profiling via proximity ligation, sequencing); 10 mM Tris-HCl pH 7.5, 50 mM NaCl, 1 mM DTT, 4% glycerol, room temperature, 30 min; GST-TFs on glutathione beads, 16-mer random dsDNA library, 0.1% formaldehyde crosslink after washing; high values mean tight binding
The target in one experiment is T1, FLI1 (Homo sapiens, UniProt Q01543 1-452).
T1 sequence: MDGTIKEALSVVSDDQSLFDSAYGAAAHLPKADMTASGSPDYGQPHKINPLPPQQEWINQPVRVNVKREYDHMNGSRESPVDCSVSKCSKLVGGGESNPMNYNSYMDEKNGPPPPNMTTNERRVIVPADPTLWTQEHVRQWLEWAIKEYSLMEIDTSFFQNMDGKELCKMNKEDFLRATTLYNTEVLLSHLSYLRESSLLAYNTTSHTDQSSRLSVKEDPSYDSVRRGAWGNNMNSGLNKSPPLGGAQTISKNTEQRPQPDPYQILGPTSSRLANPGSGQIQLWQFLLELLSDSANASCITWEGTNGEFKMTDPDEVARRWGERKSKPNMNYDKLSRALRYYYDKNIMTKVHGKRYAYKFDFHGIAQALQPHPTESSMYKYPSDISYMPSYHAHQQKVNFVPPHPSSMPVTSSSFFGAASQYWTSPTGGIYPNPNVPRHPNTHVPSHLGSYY
As to conditions: protein: recombinant; tags: N-terminal GST; dsDNA, one strand shown. In outline: (§1)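 The binding signal reported is, for every hexamer, its read frequency for a factor over its read frequency for the tag-only sample. Reads came from pools of yeast-expressed, GST-fused human transcription factors on glutathione beads, barcoded with DNA and mixed with that sample, which were incubated with 200 nmole of a random double-stranded 16-mer DNA library in Tris/NaCl/DTT/glycerol buffer at room temperature for 30 min. After washing, the pools were crosslinked with 0.1% formaldehyde, proximity-ligated with BsaI/T4 ligase for 1 h at 37 °C, PCR-amplified and sequenced on an Illumina NextSeq500.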

The target in another experiment is T2, ELK1 (Homo sapiens, UniProt P19419 1-428).
T2 sequence: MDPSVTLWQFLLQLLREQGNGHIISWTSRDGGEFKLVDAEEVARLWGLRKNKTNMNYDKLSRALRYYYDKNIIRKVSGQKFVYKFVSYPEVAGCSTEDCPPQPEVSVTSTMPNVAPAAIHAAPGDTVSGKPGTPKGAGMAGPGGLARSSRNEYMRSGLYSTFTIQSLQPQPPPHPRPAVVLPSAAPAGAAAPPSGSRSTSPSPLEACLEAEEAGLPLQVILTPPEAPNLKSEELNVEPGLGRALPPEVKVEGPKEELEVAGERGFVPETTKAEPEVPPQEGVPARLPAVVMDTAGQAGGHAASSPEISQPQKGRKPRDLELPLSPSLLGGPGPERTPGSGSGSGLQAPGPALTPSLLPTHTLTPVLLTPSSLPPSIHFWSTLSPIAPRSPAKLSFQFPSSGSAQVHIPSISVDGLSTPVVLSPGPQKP
As to conditions: protein: recombinant; tags: N-terminal GST; dsDNA, one strand shown. In outline:
as §1

Another experiment deals with T3, GABPA (Homo sapiens, UniProt Q06546 1-454).
T3 sequence: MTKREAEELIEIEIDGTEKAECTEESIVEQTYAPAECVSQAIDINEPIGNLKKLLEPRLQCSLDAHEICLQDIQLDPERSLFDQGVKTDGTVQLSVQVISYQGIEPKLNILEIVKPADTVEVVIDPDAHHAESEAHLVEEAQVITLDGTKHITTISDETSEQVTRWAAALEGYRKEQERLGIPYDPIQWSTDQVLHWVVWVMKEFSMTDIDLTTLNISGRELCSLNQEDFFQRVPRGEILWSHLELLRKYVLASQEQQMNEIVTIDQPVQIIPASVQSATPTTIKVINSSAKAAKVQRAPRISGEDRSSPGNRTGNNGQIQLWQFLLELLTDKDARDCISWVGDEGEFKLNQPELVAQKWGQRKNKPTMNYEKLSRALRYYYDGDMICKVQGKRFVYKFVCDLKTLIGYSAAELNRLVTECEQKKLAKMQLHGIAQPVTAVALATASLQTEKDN
As to conditions: protein: recombinant; tags: N-terminal GST; dsDNA, one strand shown. In outline:
as §1

Another experiment addresses T4, ERG (Homo sapiens, UniProt P11308 1-479).
T4 sequence: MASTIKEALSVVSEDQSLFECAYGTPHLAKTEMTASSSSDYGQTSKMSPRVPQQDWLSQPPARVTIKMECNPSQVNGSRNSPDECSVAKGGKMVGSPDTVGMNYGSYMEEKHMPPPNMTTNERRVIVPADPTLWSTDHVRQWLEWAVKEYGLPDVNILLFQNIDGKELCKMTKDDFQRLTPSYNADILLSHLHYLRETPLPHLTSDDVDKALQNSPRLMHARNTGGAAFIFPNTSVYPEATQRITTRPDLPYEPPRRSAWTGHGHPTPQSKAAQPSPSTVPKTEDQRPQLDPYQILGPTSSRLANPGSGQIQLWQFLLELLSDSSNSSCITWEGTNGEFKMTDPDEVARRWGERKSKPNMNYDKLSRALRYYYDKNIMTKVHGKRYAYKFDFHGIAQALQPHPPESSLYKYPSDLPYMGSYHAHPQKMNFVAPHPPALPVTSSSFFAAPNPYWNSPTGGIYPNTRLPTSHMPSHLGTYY
As to conditions: protein: recombinant; tags: N-terminal GST; dsDNA, one strand shown. In outline:
as §1

The next experiment addresses ELF1 (Homo sapiens, UniProt P32519 1-619). The settings on record: protein: recombinant; tags: N-terminal GST; dsDNA, one strand shown. In outline: as §1
Another experiment addresses T5, EHF (Homo sapiens, UniProt Q9NZC4 1-300).
T5 sequence: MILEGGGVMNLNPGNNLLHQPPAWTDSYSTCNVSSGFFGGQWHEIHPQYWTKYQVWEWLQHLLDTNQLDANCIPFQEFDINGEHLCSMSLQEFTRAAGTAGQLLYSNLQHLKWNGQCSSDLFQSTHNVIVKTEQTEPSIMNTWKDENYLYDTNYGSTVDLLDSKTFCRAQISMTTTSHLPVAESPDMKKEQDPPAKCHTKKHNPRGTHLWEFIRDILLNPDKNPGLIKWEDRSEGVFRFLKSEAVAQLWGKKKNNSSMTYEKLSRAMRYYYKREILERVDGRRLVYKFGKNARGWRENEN
As to conditions: protein: recombinant; tags: N-terminal GST; dsDNA, one strand shown. The method in brief: as §1

Another experiment has as its target SPI1 (Homo sapiens, UniProt P17947 1-270). The settings on record: protein: recombinant; tags: N-terminal GST; dsDNA, one strand shown. In outline:
as §1

For the next experiment, the target named is SPIB (Homo sapiens, UniProt Q01892 1-262). As to conditions: protein: recombinant; tags: N-terminal GST; dsDNA, one strand shown. The method in brief: as §1
SPIB, sequence (Q01892 whole entry): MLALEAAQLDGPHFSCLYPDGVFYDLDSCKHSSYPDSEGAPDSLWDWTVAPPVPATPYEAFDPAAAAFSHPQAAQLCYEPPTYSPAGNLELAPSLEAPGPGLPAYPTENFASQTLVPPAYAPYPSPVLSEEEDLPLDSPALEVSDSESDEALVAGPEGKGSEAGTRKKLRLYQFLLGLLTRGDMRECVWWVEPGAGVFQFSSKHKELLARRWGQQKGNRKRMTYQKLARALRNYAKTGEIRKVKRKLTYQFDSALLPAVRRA
The next experiment has as its target T6, FEV (Homo sapiens, UniProt Q99581 1-238).
T6 sequence: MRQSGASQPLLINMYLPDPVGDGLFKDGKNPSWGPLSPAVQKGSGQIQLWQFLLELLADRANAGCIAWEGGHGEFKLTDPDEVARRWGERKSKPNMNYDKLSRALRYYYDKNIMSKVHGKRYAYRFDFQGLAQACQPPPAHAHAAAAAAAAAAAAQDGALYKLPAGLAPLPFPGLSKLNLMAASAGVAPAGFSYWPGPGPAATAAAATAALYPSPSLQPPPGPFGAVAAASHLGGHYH
The settings on record: protein: recombinant; tags: N-terminal GST; dsDNA, one strand shown. In outline:
as §1

The next experiment has as its target ETV5 (Homo sapiens, UniProt P41161 1-510). The settings on record: protein: recombinant; tags: N-terminal GST; dsDNA, one strand shown. In outline:
as §1

Another experiment has as its target HSF1 (Homo sapiens, UniProt Q00613 1-529). The settings on record: protein: recombinant; tags: N-terminal GST; chain copies: 3; dsDNA, one strand shown. In outline: as §1
The next experiment addresses T7, SPIC (Homo sapiens, UniProt Q8N5J4 1-248).
T7 sequence: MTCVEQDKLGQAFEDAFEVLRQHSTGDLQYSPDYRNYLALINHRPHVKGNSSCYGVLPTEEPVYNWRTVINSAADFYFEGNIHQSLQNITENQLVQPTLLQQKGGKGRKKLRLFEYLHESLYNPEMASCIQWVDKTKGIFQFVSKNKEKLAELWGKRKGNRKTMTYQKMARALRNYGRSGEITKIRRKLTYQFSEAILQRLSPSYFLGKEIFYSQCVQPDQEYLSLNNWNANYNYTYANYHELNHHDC
The settings on record: protein: recombinant; tags: N-terminal GST; dsDNA, one strand shown. In outline:
as §1

The next experiment addresses ELF4 (Homo sapiens, UniProt Q99607 1-663). The settings on record: protein: recombinant; tags: N-terminal GST; dsDNA, one strand shown. The method in brief:
as §1

Another experiment addresses T8, ELK4 (Homo sapiens, UniProt P28324-2 1-405).
T8 sequence: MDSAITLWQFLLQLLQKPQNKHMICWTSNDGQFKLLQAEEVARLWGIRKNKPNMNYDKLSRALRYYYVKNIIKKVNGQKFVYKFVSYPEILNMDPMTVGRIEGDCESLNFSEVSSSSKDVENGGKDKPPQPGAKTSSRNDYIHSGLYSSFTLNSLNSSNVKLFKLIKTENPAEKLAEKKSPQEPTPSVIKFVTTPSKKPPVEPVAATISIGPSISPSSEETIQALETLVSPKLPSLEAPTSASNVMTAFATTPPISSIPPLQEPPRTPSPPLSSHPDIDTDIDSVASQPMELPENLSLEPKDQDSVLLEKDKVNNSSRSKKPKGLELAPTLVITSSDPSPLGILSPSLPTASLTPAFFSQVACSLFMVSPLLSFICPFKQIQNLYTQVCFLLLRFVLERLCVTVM
The settings on record: protein: recombinant; tags: N-terminal GST; dsDNA, one strand shown. The method in brief: as §1

The target of a further experiment is T9, ETV2 (Homo sapiens, UniProt O00321 1-342).
T9 sequence: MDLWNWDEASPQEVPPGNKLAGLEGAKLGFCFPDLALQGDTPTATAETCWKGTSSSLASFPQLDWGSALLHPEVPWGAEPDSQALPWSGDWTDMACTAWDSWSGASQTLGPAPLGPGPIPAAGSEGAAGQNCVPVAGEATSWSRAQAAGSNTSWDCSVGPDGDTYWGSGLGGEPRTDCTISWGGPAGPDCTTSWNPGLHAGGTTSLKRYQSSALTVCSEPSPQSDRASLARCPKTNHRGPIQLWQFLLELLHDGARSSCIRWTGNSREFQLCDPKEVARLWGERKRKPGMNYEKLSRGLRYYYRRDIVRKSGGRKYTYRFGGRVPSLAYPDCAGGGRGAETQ
As to conditions: protein: recombinant; tags: N-terminal GST; dsDNA, one strand shown. The method in brief: as §1

A further experiment addresses CRX (Homo sapiens, UniProt O43186 1-299). The settings on record: protein: recombinant; tags: N-terminal GST; dsDNA, one strand shown. The method in brief:
as §1

A further experiment deals with ETV1 (Homo sapiens, UniProt P50549 1-477). The settings on record: protein: recombinant; tags: N-terminal GST; dsDNA, one strand shown. In outline:
as §1

CRX, sequence (O43186 whole entry): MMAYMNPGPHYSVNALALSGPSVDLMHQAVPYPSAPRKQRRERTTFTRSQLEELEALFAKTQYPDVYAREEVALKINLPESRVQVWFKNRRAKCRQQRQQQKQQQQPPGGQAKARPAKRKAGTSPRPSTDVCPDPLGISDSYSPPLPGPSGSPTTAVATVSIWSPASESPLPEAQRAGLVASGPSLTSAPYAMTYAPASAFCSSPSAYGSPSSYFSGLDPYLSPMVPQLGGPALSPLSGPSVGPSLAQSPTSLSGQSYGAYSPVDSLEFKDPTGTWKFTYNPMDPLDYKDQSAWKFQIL
ELF1, sequence (P32519 whole entry): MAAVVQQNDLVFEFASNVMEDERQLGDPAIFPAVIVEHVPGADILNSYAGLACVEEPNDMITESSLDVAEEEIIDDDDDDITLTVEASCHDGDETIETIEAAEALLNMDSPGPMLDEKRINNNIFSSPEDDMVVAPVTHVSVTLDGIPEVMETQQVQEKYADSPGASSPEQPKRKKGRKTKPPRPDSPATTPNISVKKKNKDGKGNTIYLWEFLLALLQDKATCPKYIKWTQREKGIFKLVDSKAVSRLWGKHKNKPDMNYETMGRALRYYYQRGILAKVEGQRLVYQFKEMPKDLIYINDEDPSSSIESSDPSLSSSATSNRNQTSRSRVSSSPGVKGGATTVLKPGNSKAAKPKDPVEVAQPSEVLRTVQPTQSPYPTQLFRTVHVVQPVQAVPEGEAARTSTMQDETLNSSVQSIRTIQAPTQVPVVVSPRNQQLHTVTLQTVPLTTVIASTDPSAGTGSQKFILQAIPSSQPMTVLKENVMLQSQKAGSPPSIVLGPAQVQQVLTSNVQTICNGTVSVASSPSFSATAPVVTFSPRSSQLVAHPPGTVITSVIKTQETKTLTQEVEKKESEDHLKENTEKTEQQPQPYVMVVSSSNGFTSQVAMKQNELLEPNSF
ETV1, sequence (P50549 whole entry): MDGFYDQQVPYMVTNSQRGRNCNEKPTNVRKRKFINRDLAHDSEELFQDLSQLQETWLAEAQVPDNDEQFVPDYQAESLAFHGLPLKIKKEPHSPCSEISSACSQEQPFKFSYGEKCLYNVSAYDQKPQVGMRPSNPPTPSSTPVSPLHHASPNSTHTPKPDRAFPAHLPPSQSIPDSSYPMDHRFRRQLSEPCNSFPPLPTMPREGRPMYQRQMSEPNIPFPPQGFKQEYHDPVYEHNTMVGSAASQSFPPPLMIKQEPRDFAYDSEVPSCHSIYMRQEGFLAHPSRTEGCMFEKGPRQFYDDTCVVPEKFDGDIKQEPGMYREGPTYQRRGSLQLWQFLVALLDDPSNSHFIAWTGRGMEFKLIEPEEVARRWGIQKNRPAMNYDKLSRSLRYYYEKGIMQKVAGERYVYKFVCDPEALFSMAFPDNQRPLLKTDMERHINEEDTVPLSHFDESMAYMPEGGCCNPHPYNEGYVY
ETV5, sequence (P41161 whole entry): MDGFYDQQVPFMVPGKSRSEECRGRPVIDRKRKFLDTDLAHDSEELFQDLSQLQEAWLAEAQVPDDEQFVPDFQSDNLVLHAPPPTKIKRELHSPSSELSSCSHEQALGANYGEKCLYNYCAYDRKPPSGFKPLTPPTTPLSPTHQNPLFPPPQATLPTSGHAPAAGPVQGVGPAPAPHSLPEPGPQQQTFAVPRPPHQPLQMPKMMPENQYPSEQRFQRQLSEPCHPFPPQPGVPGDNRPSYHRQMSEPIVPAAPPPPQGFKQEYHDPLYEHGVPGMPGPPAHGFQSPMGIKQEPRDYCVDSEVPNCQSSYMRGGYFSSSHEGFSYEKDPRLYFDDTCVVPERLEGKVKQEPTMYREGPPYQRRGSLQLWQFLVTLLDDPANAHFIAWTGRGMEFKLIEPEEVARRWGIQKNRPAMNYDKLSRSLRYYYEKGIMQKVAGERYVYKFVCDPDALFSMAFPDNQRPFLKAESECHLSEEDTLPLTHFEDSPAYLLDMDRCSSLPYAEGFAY
ELF4, sequence (Q99607 whole entry): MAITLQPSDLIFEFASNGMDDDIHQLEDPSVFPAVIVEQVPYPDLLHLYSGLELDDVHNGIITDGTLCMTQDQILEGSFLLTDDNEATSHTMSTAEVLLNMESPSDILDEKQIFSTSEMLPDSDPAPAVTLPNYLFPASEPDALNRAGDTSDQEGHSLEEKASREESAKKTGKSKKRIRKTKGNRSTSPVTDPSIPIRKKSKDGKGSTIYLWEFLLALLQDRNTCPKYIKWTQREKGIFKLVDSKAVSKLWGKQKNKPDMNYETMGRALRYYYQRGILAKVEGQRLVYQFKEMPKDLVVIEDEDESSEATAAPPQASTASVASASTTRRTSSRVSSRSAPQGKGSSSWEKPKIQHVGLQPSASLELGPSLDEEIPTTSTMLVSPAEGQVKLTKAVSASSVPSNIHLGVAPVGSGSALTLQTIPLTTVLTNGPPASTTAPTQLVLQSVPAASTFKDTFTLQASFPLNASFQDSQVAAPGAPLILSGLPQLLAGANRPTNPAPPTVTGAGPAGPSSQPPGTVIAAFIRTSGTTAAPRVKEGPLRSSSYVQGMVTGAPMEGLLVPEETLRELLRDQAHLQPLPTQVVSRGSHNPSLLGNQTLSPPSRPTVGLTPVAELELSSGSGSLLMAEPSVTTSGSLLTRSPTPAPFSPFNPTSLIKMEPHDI
HSF1, sequence (Q00613 whole entry): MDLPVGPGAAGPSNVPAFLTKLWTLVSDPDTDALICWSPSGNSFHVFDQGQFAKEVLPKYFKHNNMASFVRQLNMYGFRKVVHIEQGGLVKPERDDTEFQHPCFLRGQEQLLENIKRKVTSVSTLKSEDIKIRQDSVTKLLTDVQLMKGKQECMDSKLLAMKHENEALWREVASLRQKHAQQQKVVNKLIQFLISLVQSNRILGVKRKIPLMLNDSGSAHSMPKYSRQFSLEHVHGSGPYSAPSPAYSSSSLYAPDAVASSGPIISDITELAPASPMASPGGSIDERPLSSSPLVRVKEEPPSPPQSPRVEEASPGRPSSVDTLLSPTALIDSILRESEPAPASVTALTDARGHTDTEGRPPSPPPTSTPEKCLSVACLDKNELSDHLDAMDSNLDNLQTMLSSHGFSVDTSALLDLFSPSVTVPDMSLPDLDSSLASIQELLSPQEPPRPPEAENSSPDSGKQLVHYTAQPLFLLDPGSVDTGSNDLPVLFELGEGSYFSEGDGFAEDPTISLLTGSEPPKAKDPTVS

As to GAAAAG, the binding signal is 1.05 fold enrichment (6-mer frequency, TF over GST control) with FLI1; 1.01 fold enrichment (6-mer frequency, TF over GST control) with ELK1; 1.07 fold enrichment (6-mer frequency, TF over GST control) with GABPA; 1.06 fold enrichment (6-mer frequency, TF over GST control) with ERG; 1.04 fold enrichment (6-mer frequency, TF over GST control) with ELF1; 1.11 fold enrichment (6-mer frequency, TF over GST control) with EHF. In addition, the binding signal was 1.3 fold enrichment (6-mer frequency, TF over GST control) with SPI1; 1.14 fold enrichment (6-mer frequency, TF over GST control) with SPIB; 1.04 fold enrichment (6-mer frequency, TF over GST control) in the experiment with FEV; 1.02 fold enrichment (6-mer frequency, TF over GST control) in the experiment with ETV5; 1.22 fold enrichment (6-mer frequency, TF over GST control) with HSF1; 1.1 fold enrichment (6-mer frequency, TF over GST control) with SPIC. Also, the binding signal with ELF4 is 1.05 fold enrichment (6-mer frequency, TF over GST control); with ELK4, 1.01 fold enrichment (6-mer frequency, TF over GST control); in the experiment with ETV2 it was 1.11 fold enrichment (6-mer frequency, TF over GST control); in the experiment with CRX it was 1.01 fold enrichment (6-mer frequency, TF over GST control); in the experiment with ETV1 it was 1.15 fold enrichment (6-mer frequency, TF over GST control).

These data come from publication PMC7862700, “An all-to-all approach to the identification of sequence-specific readers for epigenetic DNA modifications on cytosine”.
